# From paper PMC7862700, “An all-to-all approach to the identification of sequence-specific readers for epigenetic DNA modifications on cytosine”
# How the values were obtained:
# Experiment in all cases: DAPPL (digital affinity profiling via proximity ligation, sequencing); 10 mM Tris-HCl pH 7.5, 50 mM NaCl, 1 mM DTT, 4% glycerol, room temperature, 30 min; GST-TFs on glutathione beads, 16-mer random dsDNA library, 0.1% formaldehyde crosslink after washing; high values mean tight binding
# FLI1 = biological target: T1, FLI1 (Homo sapiens, UniProt Q01543 1-452); settings: protein: recombinant; tags: N-terminal GST; dsDNA, one strand shown
# T1 sequence: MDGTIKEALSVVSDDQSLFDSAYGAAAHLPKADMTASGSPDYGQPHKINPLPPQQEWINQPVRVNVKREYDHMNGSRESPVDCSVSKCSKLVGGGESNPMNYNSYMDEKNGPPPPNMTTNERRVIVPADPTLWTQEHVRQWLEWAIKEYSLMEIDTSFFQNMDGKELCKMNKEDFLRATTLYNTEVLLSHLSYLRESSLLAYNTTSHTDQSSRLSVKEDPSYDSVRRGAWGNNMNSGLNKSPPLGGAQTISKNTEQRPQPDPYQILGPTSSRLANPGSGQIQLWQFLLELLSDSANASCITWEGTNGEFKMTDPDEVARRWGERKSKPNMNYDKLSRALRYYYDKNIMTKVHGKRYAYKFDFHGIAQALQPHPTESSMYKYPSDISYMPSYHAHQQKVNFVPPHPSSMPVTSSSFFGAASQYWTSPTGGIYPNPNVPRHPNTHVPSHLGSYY
# Method in brief: (§1)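 Human transcription factors carrying a GST fusion were produced in yeast, bound to glutathione beads, tagged with DNA barcodes and pooled together with a tag-only sample. Each pool was held with 200 nmole of a random double-stranded 16-mer DNA library in Tris/NaCl/DTT/glycerol buffer for 30 min at room temperature, then washed, crosslinked in 0.1% formaldehyde, proximity-ligated with BsaI/T4 ligase (1 h, 37 °C), PCR-amplified and sequenced on an Illumina NextSeq500. Binding signal is the read frequency of each hexamer for a given factor divided by its frequency in the tag-only sample.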
# ELK1 = biological target: T2, ELK1 (Homo sapiens, UniProt P19419 1-428); settings: protein: recombinant; tags: N-terminal GST; dsDNA, one strand shown
# T2 sequence: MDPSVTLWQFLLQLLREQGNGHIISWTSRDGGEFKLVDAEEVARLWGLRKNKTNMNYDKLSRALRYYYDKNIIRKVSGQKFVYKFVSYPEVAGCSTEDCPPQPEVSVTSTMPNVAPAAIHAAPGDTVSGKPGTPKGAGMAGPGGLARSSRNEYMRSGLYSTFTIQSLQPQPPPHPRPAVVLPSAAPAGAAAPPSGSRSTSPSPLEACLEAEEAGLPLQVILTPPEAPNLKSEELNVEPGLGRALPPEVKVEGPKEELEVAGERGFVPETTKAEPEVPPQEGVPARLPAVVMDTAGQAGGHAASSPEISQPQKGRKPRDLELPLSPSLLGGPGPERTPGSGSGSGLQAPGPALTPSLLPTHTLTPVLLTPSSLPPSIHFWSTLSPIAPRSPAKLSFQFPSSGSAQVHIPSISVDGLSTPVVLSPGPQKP
# Method in brief: as §1
# GABPA = biological target: T3, GABPA (Homo sapiens, UniProt Q06546 1-454); settings: protein: recombinant; tags: N-terminal GST; dsDNA, one strand shown
# T3 sequence: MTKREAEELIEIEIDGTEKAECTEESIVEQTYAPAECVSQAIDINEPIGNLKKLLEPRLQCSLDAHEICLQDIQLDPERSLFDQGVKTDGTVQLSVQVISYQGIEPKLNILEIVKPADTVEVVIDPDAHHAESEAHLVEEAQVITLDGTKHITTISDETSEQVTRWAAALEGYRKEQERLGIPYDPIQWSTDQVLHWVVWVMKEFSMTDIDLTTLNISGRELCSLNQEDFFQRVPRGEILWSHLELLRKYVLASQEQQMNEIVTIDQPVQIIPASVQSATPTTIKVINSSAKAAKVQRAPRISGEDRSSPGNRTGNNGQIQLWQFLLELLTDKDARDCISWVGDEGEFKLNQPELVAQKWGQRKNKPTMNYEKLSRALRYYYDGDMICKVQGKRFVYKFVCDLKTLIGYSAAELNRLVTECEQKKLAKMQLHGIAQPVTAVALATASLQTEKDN
# Method in brief: as §1
# ERG = biological target: T4, ERG (Homo sapiens, UniProt P11308 1-479); settings: protein: recombinant; tags: N-terminal GST; dsDNA, one strand shown
# T4 sequence: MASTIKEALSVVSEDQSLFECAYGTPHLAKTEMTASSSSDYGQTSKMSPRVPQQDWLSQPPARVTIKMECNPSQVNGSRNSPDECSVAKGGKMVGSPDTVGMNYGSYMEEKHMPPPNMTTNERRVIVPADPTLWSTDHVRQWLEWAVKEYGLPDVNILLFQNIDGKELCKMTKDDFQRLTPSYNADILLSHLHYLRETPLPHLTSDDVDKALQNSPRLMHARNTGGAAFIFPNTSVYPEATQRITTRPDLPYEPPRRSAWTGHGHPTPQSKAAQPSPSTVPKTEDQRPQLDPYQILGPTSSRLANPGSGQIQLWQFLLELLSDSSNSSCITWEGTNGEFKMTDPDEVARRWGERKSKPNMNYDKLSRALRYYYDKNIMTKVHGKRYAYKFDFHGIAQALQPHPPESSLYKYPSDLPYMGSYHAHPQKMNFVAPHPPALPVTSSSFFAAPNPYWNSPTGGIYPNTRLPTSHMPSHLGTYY
# Method in brief: as §1
# ELF1 = ELF1 (Homo sapiens, UniProt P32519 1-619); settings: protein: recombinant; tags: N-terminal GST; dsDNA, one strand shown
# ELF1, sequence (P32519 whole entry): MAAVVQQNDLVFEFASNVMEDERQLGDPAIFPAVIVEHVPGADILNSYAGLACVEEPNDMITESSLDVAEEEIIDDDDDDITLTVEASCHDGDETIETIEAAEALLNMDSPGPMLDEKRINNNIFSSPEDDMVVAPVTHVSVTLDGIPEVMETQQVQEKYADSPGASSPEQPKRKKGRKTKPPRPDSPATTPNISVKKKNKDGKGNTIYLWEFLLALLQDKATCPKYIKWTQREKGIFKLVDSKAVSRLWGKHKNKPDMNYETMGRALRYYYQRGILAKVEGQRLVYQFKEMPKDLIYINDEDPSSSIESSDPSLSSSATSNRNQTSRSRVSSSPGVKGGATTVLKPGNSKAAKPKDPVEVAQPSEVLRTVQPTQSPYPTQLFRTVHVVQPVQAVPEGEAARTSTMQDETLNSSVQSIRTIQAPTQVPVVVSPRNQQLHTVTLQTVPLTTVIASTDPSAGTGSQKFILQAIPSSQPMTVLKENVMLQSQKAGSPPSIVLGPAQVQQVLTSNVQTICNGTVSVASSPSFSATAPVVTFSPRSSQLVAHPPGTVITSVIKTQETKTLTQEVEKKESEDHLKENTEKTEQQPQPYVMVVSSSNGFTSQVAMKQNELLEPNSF
# Method in brief: as §1
# EHF = biological target: T5, EHF (Homo sapiens, UniProt Q9NZC4 1-300); settings: protein: recombinant; tags: N-terminal GST; dsDNA, one strand shown
# T5 sequence: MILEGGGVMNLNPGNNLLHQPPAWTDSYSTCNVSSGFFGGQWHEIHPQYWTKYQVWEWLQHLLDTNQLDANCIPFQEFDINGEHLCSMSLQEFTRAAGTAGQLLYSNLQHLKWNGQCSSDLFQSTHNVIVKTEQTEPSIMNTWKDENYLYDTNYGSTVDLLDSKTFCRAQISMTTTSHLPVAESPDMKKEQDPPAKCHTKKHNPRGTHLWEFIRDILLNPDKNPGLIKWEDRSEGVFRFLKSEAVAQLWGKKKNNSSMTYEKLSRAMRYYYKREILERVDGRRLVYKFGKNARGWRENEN
# Method in brief: as §1
# SPI1 = SPI1 (Homo sapiens, UniProt P17947 1-270); settings: protein: recombinant; tags: N-terminal GST; dsDNA, one strand shown
# Method in brief: as §1
# SPIB = SPIB (Homo sapiens, UniProt Q01892 1-262); settings: protein: recombinant; tags: N-terminal GST; dsDNA, one strand shown
# SPIB, sequence (Q01892 whole entry): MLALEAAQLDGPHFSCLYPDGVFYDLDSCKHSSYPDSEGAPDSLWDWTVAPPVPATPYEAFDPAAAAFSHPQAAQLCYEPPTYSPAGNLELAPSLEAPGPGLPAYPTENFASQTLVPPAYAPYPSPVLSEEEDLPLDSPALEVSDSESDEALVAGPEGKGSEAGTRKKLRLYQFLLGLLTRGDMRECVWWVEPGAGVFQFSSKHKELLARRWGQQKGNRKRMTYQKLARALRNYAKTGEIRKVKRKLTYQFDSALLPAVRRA
# Method in brief: as §1
# ELK3 = biological target: T6, ELK3 (Homo sapiens, UniProt P41970 1-407); settings: protein: recombinant; tags: N-terminal GST; dsDNA, one strand shown
# T6 sequence: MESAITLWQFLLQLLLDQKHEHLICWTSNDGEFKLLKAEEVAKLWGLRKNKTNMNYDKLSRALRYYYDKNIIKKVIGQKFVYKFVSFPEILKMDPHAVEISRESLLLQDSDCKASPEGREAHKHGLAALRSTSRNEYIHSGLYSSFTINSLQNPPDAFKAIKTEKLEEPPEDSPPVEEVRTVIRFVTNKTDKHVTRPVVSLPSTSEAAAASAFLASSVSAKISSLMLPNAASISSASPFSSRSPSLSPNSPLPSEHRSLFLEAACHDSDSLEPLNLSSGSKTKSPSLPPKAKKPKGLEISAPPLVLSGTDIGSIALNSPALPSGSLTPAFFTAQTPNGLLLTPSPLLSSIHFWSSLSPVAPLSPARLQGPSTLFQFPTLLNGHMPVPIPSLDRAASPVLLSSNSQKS
# Method in brief: as §1
# FEV = biological target: T7, FEV (Homo sapiens, UniProt Q99581 1-238); settings: protein: recombinant; tags: N-terminal GST; dsDNA, one strand shown
# T7 sequence: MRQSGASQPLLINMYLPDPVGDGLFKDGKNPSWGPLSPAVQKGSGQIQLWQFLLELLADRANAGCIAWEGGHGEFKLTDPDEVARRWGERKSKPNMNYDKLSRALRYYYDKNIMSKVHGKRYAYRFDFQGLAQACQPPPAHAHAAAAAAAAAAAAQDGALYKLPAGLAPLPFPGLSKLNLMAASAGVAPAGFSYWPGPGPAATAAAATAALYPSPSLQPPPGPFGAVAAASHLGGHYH
# Method in brief: as §1
# ETV5 = ETV5 (Homo sapiens, UniProt P41161 1-510); settings: protein: recombinant; tags: N-terminal GST; dsDNA, one strand shown
# ETV5, sequence (P41161 whole entry): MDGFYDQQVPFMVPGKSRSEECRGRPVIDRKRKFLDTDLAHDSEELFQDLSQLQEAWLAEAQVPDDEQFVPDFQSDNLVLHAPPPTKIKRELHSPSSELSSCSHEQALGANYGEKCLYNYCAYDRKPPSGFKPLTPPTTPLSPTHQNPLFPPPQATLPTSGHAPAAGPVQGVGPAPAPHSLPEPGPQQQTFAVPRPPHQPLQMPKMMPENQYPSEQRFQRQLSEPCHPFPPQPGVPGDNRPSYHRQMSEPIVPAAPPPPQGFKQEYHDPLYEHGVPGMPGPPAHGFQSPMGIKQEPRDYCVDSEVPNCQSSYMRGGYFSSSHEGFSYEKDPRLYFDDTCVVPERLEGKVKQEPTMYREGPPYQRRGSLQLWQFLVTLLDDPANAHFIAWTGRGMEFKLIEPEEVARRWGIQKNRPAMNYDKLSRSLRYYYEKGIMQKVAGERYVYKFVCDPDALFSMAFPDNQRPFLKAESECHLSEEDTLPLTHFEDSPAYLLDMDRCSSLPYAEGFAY
# Method in brief: as §1
# HSF1 = HSF1 (Homo sapiens, UniProt Q00613 1-529); settings: protein: recombinant; tags: N-terminal GST; chain copies: 3; dsDNA, one strand shown
# HSF1, sequence (Q00613 whole entry): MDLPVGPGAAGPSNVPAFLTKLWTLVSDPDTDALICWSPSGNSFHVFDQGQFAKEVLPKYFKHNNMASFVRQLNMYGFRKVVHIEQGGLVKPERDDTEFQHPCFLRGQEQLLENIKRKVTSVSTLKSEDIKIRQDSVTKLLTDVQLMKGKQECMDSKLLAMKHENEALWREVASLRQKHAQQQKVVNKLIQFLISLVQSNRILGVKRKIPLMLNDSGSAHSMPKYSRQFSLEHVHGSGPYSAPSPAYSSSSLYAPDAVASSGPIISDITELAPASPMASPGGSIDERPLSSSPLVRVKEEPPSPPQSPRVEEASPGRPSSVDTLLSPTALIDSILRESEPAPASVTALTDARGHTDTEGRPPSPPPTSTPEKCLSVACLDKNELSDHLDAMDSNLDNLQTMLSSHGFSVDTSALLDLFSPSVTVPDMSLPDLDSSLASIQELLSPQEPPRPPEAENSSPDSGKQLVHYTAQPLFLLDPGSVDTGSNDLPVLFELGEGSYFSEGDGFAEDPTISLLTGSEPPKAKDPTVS
# Method in brief: as §1
# SPIC = biological target: T8, SPIC (Homo sapiens, UniProt Q8N5J4 1-248); settings: protein: recombinant; tags: N-terminal GST; dsDNA, one strand shown
# T8 sequence: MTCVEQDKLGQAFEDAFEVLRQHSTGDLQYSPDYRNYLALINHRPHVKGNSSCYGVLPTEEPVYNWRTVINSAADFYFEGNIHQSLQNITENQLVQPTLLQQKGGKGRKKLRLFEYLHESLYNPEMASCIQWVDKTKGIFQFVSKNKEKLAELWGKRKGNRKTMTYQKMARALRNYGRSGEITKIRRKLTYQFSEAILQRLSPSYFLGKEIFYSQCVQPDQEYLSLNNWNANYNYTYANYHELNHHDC
# Method in brief: as §1
# ELF4 = ELF4 (Homo sapiens, UniProt Q99607 1-663); settings: protein: recombinant; tags: N-terminal GST; dsDNA, one strand shown
# ELF4, sequence (Q99607 whole entry): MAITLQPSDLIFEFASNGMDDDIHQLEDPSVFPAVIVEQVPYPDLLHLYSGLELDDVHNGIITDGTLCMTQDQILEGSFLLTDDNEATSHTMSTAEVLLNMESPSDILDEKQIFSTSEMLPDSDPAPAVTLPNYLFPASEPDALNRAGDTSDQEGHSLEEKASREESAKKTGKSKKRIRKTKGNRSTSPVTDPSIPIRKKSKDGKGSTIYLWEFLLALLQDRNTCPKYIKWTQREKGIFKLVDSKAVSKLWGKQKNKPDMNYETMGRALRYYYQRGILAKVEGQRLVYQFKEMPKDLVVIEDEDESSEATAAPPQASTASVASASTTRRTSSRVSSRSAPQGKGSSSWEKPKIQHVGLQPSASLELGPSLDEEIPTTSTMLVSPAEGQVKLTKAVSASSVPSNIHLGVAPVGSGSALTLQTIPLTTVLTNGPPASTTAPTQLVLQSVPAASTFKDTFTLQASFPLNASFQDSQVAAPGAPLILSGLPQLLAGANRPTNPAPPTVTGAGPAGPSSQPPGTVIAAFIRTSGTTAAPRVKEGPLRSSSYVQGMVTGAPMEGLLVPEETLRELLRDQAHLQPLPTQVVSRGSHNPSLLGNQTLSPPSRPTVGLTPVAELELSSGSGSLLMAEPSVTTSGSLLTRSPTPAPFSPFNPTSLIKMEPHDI
# Method in brief: as §1
# ELK4 = biological target: T9, ELK4 (Homo sapiens, UniProt P28324-2 1-405); settings: protein: recombinant; tags: N-terminal GST; dsDNA, one strand shown
# T9 sequence: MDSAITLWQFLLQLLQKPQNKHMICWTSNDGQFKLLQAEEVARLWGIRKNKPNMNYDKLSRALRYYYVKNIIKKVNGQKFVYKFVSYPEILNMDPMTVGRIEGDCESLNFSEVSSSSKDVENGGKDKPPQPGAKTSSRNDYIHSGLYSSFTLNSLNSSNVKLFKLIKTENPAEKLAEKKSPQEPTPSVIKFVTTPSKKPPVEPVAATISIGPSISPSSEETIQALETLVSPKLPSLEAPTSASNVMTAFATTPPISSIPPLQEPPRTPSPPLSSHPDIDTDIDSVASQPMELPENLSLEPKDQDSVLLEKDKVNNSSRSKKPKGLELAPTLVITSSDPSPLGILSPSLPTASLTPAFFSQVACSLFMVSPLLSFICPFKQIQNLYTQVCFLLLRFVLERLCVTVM
# Method in brief: as §1
# ETV2 = biological target: T10, ETV2 (Homo sapiens, UniProt O00321 1-342); settings: protein: recombinant; tags: N-terminal GST; dsDNA, one strand shown
# T10 sequence: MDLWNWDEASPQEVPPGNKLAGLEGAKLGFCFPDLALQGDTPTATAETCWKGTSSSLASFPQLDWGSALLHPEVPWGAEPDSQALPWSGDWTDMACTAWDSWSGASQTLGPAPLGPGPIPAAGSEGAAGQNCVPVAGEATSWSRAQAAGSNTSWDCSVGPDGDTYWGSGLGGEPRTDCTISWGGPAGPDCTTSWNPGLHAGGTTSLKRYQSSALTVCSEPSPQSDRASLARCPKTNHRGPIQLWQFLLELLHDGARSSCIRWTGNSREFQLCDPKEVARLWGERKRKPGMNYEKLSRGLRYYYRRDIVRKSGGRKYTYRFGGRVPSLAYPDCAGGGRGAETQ
# Method in brief: as §1
# ELF3 = biological target: T11, ELF3 (Homo sapiens, UniProt P78545 1-371); settings: protein: recombinant; tags: N-terminal GST; dsDNA, one strand shown
# T11 sequence: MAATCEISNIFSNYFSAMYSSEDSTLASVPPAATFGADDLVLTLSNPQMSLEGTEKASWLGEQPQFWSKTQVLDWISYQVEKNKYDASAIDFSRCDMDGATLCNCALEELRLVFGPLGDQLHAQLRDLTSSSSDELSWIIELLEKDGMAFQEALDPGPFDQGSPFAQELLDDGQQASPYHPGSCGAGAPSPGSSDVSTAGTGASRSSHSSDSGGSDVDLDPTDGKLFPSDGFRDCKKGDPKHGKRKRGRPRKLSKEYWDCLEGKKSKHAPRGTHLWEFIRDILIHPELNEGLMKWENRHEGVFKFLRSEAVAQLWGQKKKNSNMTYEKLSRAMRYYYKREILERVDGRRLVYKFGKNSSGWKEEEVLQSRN
# Method in brief: as §1
# CRX = CRX (Homo sapiens, UniProt O43186 1-299); settings: protein: recombinant; tags: N-terminal GST; dsDNA, one strand shown
# CRX, sequence (O43186 whole entry): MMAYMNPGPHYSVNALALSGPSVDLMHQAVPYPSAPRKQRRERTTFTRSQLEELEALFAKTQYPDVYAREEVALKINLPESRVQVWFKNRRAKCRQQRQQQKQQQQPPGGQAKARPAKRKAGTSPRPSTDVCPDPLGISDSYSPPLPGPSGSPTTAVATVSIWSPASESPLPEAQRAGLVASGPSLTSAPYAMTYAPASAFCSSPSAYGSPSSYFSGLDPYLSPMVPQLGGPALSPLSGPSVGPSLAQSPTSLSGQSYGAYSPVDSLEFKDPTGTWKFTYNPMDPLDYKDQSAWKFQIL
# Method in brief: as §1
# ETV1 = ETV1 (Homo sapiens, UniProt P50549 1-477); settings: protein: recombinant; tags: N-terminal GST; dsDNA, one strand shown
# ETV1, sequence (P50549 whole entry): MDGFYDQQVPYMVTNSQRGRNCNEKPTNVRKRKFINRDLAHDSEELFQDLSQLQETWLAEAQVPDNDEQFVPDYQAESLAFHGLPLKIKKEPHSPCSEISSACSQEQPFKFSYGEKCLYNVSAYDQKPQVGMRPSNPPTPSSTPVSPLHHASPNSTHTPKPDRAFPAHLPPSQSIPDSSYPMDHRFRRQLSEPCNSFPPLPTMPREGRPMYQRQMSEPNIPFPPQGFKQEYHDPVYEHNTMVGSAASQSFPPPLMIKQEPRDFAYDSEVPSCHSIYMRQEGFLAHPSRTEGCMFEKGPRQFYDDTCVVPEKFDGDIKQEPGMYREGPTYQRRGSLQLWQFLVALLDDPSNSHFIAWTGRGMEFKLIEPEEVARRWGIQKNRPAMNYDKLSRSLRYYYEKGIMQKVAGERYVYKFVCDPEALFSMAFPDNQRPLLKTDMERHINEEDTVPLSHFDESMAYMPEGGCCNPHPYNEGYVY
# Method in brief: as §1
sequence,measurement,setting,value
GAACAA,binding signal,FLI1,"1.17 fold enrichment (6-mer frequency, TF over GST control)"
same,binding signal,ELK1,"1.13 fold enrichment (6-mer frequency, TF over GST control)"
same,binding signal,GABPA,"1.16 fold enrichment (6-mer frequency, TF over GST control)"
same,binding signal,ERG,"1.14 fold enrichment (6-mer frequency, TF over GST control)"
same,binding signal,ELF1,"1.22 fold enrichment (6-mer frequency, TF over GST control)"
same,binding signal,EHF,"1.22 fold enrichment (6-mer frequency, TF over GST control)"
same,binding signal,SPI1,"1.15 fold enrichment (6-mer frequency, TF over GST control)"
same,binding signal,SPIB,"1.24 fold enrichment (6-mer frequency, TF over GST control)"
same,binding signal,ELK3,"1.2 fold enrichment (6-mer frequency, TF over GST control)"
same,binding signal,FEV,"1.11 fold enrichment (6-mer frequency, TF over GST control)"
same,binding signal,ETV5,"1.18 fold enrichment (6-mer frequency, TF over GST control)"
same,binding signal,HSF1,"1.5 fold enrichment (6-mer frequency, TF over GST control)"
same,binding signal,SPIC,"1.23 fold enrichment (6-mer frequency, TF over GST control)"
same,binding signal,ELF4,"1.2 fold enrichment (6-mer frequency, TF over GST control)"
same,binding signal,ELK4,"1.16 fold enrichment (6-mer frequency, TF over GST control)"
same,binding signal,ETV2,"1.28 fold enrichment (6-mer frequency, TF over GST control)"
same,binding signal,ELF3,"1.22 fold enrichment (6-mer frequency, TF over GST control)"
same,binding signal,CRX,"1.06 fold enrichment (6-mer frequency, TF over GST control)"
same,binding signal,ETV1,"1.21 fold enrichment (6-mer frequency, TF over GST control)"
